NS1 inh: qHTS Assay for Inhibitors of Influenza NS1 Protein Function. 270,000 tested, 0.4% active. Potency, µM (highest dose often 46.1 µM), inactives show top-dose activity, positive = more growth; calls by dose curve; further: actives are rising curves; nearly all actives have a fitted effect of over 50% in size
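A cell-based growth assay was used: compounds that relieve NS1-induced slow growth of budding yeast raise OD600. Assay medium was yeast nitrogen base with ammonium sulphate and -URA supplement, pH 6.0, with 2% galactose.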
HCV inhibitor: qHTS Assay for Inhibitors of Hepatitis C Virus (HCV) | Huh7.5.1 HCVcc-Cre infection, luciferase reporter, 44 h | Potency, µM (doses to about 41.8 µM), without a hit: top-dose activity change, negative = inhibition, actives largely listed as inhibitors | 340,000 tested, 3.4% active | AID 651820, 2012; further: on the % scale 0 is the no-effect control and ±100 the full control effect
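Whole-lifecycle infectious HCVcc-Cre system; cells 1,000/well, compound then virus (~0.5 moi) added 4 h after plating, 44 h culture. Luciferase read 15 sec following 15 min substrate incubation, room temp.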
VACV Venus inh: qHTS for Stage-Specific Inhibitors of Vaccinia Orthopoxvirus: Venus Reporter Primary qHTS; Potency, µM (titrated, usually from 36.5 µM), without a hit: top-dose activity change, negative = inhibition, most hits filed as inhibitors; 330,000 tested, 0.46% active; Vaccinia virus Venus reporter expression, fluorescence; calls by dose curve; tested in A549 cells; further: on the % scale 0 is the no-effect control and ±100 the full control effect; nearly all actives have a fitted effect of over 30% in size
Pf growth 48h: Primary qHTS for delayed death inhibitors of the malarial parasite plastid, 48 hour incubation | P. falciparum luciferase growth in erythrocytes, 48 h | Potency, µM (series often up to 28.7 µM), inactives show at the highest dose activity change, negative = inhibition, actives largely listed as inhibitors | 310,000 tested, 5.9% active; further: on the % scale 0 is the no-effect control and ±100 the full control effect
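Luminescence readout; reporter = integrated firefly luciferase in P. falciparum. RBC culture at 2% hematocrit, 0.1% parasitemia final, 37 C/5% CO2; decreased signal taken as growth inhibition.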
VACV mCherry inh: qHTS for Stage-Specific Inhibitors of Vaccinia Orthopoxvirus: mCherry Reporter Primary qHTS; Vaccinia virus mCherry reporter infection, fluorescence; 310,000 tested, 0.63% active; Potency, µM (titrated, usually from 36.5 µM), for the others: at the top dose activity change, negative = inhibition, actives largely listed as inhibitors; AID 720579, 2013; calls by dose curve; tested in A549 cells; further: on the % scale 0 is the no-effect control and ±100 the full control effect; nearly all actives have a fitted effect of over 35% in size
Pf growth 96h: Primary qHTS for delayed death inhibitors of the malarial parasite plastid, 96 hour incubation | Potency, µM (titrated, usually from 28.7 µM), without a hit: top-dose activity change, negative = inhibition, usual class: inhibitors | AID 504834, 2011 | P. falciparum luciferase reporter growth, 96 h | 320,000 tested, 6.9% active; further: on the % scale 0 is the no-effect control and ±100 the full control effect
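Luminescence readout: decreased luciferase signal marks inhibited growth of reporter-expressing P. falciparum in infected red cells (2% hematocrit, 0.05% parasitemia final), exposed to compound two generations (96 h, 37 C, 5% CO2).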
Active calls of the source: *; i = inactive; ? = inconclusive; · = no result shown. In the library only some 11% were active in any assay of this set; here they are far more common. Unless noted, the call rests on the fitted dose curve; in most records, active means well fitted inhibition curve with a large enough effect; inconclusive means small, poorly fitted or top-dose-only effect, or another doubt; inactive means no such curve, though single readings can be large or run the other way. Potency means the concentration at half of the fitted maximal effect.

SMILES	NS1 inh	HCV inhibitor	VACV Venus inh	Pf growth 48h	VACV mCherry inh	Pf growth 96h
CCOC(=O)C1(CCOc2ccccc2)CCN(Cc2cc(OC)c3c(c2)OCO3)CC1	3%	11µM*	-13%	?	-4%	?
COc1ccc(NC(=O)N2CCCC(c3nc(-c4ccc(C(C)C)cc4)no3)C2)cc1 (stereo not drawn)	-48%	10µM*	·	37%	·	8.3µM*
COc1ccccc1-c1cnn2c(NCCc3ccccc3)cc(C)nc12	-8%	10µM*	-9%	38%	-9%	46%
CCOc1ccc(-n2nc3cc(C)c(N)cc3n2)cc1	-7%	-18%	·	301%	·	?
O=C(NCCc1ccc(F)cc1)c1ccc(Cl)c(S(=O)(=O)N2CCOCC2)c1	·	?	·	9.3µM*	·	12µM*
COc1ccc2c3c(c(=O)oc2c1)C1O[C@](c2ccsc2)(Cc2ccccc21)O3	6%	·	·	?	·	?
COCCNc1nnc(SCC(=O)Nc2sc3c(c2C(=O)c2ccccc2)CCCC3)s1	6%	2.5µM*	?	?	-22%	9.3µM*
O=C(NCc1cccnc1)Nc1cccc(C(F)(F)F)c1	7%	-7%	-10%	-21%	-14%	1.5µM*
Clc1ccc(-c2c[n+](Cc3ccc(Cl)c(Cl)c3)c3n2CCC3)cc1	2%	4%	·	?	·	?
CSCCCNC(=S)N1CCN(c2ccc(C(C)=O)cc2)CC1	-2%	10%	1%	?	11%	12µM*
CCN1CCN(Cc2ccc(NC(=O)c3cc(NC(=O)c4cc(-c5ccc(OC)cc5)n[nH]4)cc(OC)c3)cc2C(F)(F)F)CC1	18%	?	10µM*	0.12µM*	?	0.093µM*
O=C(Cc1ccc(Cl)cc1)Oc1cccc2cccnc12	?	?	-16%	0%	i	2.6µM*
N#C/C(=C\c1ccc(Cl)cc1)c1nc(-c2cc3c(ccc4ccccc43)oc2=O)cs1	·	·	-1%	·	-3%	·
COc1ccc(C2CC(c3ccccc3)=NN2c2ccc(/C=N/NC(=O)c3ccncc3)cc2)cc1 (stereo not drawn)	1%	?	-18%	?	-10%	?
CC1CN(C)CCC1OC(=O)c1ccccc1 (stereo not drawn)	12%	-3%	·	10%	·	2.1µM*
Cc1ccc(S(=O)(=O)NCc2nc3nc(C)cc(C)n3n2)c(C)c1	-1%	7%	-7%	32%	-12%	?
O=c1cc(-c2ccccc2)[nH]n1-c1nc2ccccc2s1	-58%	1%	-9%	16%	-15%	5.2µM*
Cc1ccc(S(=O)(=O)NC2CCCCCCC2)cc1	-34%	7%	-12%	46%	i	8.3µM*
Cc1ccc(-c2c[n+](Cc3ccc(Cl)cc3)c3n2CCC3)cc1	0%	-12%	-14%	0.93µM*	i	0.29µM*
Cc1ccc2nc(NC(=O)c3cccc(-c4cc5ccccc5oc4=O)c3)sc2c1	8%	8.9µM*	-3%	139%	i	219%
Cc1ccc(S(=O)(=O)Nc2nc(-c3ccccc3)cs2)cc1	-14%	3%	-2%	-1%	-19%	0%
C=CCN1CCN(C(=O)c2c(-c3ccccc3)noc2C)CC1	8%	4%	-2%	-7%	0%	-25%
Cc1ccc(-c2ccc(C(=O)NCc3ccccc3)o2)c2ccccc12	-5%	?	-17%	?	-6%	10µM*
O=C([C@H](Cc1ccccc1)NS(=O)(=O)c1ccc(Cl)cc1)N1CC[C@@]2(O)CCCC[C@H]2C1	7%	-5%	?	13µM*	·	?
CS(=O)(=O)N(CC(N)=O)c1cccc(Br)c1	0%	?	-12%	7%	·	3.7µM*

Screening data from PubChem.
